Screening results (PubChem BioAssay)
TDP1 cell CPT: DT40-hTDP1 cell growth loss with CPT; Potency, µM (titrated, usually from 46.2 µM), hits mostly inhibitors; hit rate 12% among 420,000; chicken DT40 Tdp1-/-;hTDP1 cells + 20 nM CPT, ATP luminescence, 48 h; AID 686979; note: nearly all actives have a fitted effect of over 55% in size
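Cell growth measured by CellTiter-Glo luminescence after a minimum 48 h, 37 C compound exposure with 20 nM CPT in Tdp1-knockout DT40 cells stably expressing hTDP1, seeded 400/well; qHTS titration format.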
IL-1B inflam inh: inflammasome signaling inhibition, IL-1 beta readout. THP-1 LPS/ATP IL-1B secretion, AlphaLISA, 16 h; hits give low values. activity change, % at 57.5 µM. hit rate 4.7% among 360,000. AID 743279; in the data active = activity change below about -50%; inconclusive = mostly about -30% to -49%
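Secreted IL-1B measured by AlphaLISA bead assay after 16 h compound exposure of THP-1 cells; compounds (final up to 57.5 uM) added 1 h before LPS (250 ng/mL) and ATP (1.25 mM) stimulation; lower signal means less secretion.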
SW480 rerep: DNA re-replication induction in SW480 cells | SW480 DNA re-replication, Hoechst DNA content imaging, 48 h | Potency, µM (top dose mostly 46.1 µM), hits mostly activators | hit rate 1.8% among 340,000; note: nearly all actives have a fitted effect of over 55% in size
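Image-based read-out: total Hoechst fluorescence of nuclei (405 nm excitation, 500-530 nm emission), with hits raising the fraction of high-intensity nuclei. SW480 colon cells incubated 48 hr with compounds at 37 C.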
DT40 TDP1 no CPT: qHTS for Inhibitors of human tyrosyl-DNA phosphodiesterase 1 (TDP1): qHTS in cells in absence of CPT; DT40 Tdp1-/- hTDP1 cells, no CPT, ATP luminescence, 48 h; Potency, µM (top dose mostly 46.2 µM), hits mostly inhibitors; hit rate 15% among 420,000; AID 686978, 2013; note: nearly all actives have a fitted effect of over 55% in size
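Camptothecin absent (DMSO only). Human TDP1-complemented DT40 knockout cells, 400 cells/well, 37 °C for minimum 48 hr; ATP measured via CellTiter-Glo, 30 min dark incubation, luminescence.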
MCF10A rerep: inducers of DNA re-replication in MCF 10A breast cells; AID 624296; MCF 10A DNA re-replication, Hoechst nuclear intensity, 48 h; Potency, µM (titrated, usually from 46.1 µM), most hits filed as activators; hit rate 2.9% among 350,000; note: nearly all actives have a fitted effect of over 50% in size
Chronic BCR inh: inhibitors of chronic active B-cell receptor signaling. ABC-DLBCL IkBa-CBG/CBR reporter, luminescence ratio, 4 h. Potency, µM (highest dose often 46.1 µM), most hits filed as inhibitors. hit rate 0.05% among 340,000; active = well fitted inhibition curve with a large enough effect in the signal ratio, with a control signal flat, not every such curve was filed as active; inconclusive = small, poorly fitted or top-dose-only effect, or effect the other way, or a change in a side signal; the % refers to the signal ratio
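TMD8 human ABC-DLBCL cells with doxycycline-inducible IκBα–green luciferase fusion and unfused red luciferase, in 0.5% FBS medium; compounds up to 46 uM, 4 h at 37C. Green/red luminescence ratio, filter-overlap corrected, fitted to concentration-response curves.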
A number is an active result; – = inactive; ? = inconclusive; · = no result given; [ ] = another dose, or the depositor's remark. A selection: hits, their analogues and other compounds. The true share with any hit is near 19%. Unless noted, calls come from the whole dose curve; as a rule, active = well fitted curve in the direction sought with a large enough effect; inconclusive = small, poorly fitted or top-dose-only effect, or another doubt; inactive = no such curve, though single readings can be large; an effect the other way counts as inactive or inconclusive.

SMILES	TDP1 cell CPT	IL-1B inflam inh	SW480 rerep	DT40 TDP1 no CPT	MCF10A rerep	Chronic BCR inh
CC(C)Oc1ccc(CNC(=O)c2sc3ncccc3c2-n2cccc2)cc1	20.6µM	·	·	18.4µM	·	·
COc1ccc(-c2nc3sc(CCNC(=O)c4ccc(Br)o4)c(C)n3n2)cc1	16µM	·	·	16µM	·	–
Nc1nc(-c2ccccc2)c(CCCNc2ccccc2)c(=O)[nH]1	?	–	?	?	–	·
CC1(c2nnnn2-c2ccc3c(c2)OCCO3)CCC(=O)N1CCCn1ccnc1 (stereo not drawn)	–	–	·	–	·	·
O=C(CC1CCCCC1)NCc1ccccc1Cl	–	–	–	–	–	–
COc1c(O[C@@H]2O[C@H](CO)[C@@H](O)[C@H](O)[C@H]2O)cc2c(c1OC)-c1ccc(SC)c(=O)cc1C(NC(C)=O)CC2 (stereo partly drawn)	–	–	?	–	–	–
CCOC(=O)NC1(NCC(C)C)Oc2ccccc2O1	?	–	–	–	–	–
O=C1C=C(NCc2ccco2)C2(CCCCC2)O1	–	–	–	–	–	?
CCOc1ccc(C(=O)Nc2ccccc2N2CCN(C(=O)c3ccccc3)CC2)cc1[N+](=O)[O-]	7.31µM	–	–	11.6µM	–	–
CC(=O)Nc1cccc(-c2ccnc3c2CC(C(=O)NCc2ccc(F)c(F)c2)O3)c1 (stereo not drawn)	3.3µM	–	·	3.3µM	·	·
Cc1c(CCNC(=O)c2ccc(Br)o2)sc2nc(-c3ccc(Cl)cc3)nn12	18µM	·	·	23µM	·	–
Cn1c(CN2CCCCC2)nc2cc(NC(=O)c3ccc(F)cc3)ccc21	–	?	?	–	–	?
CCCOc1ccc(C2C(=O)N(C3CCCCCC3)CC(=O)N2C(C)C)cc1OC (stereo not drawn)	?	·	·	?	·	–
CCCNC(=O)COCc1cc(-c2ccc(F)cc2)on1	–	·	·	?	·	?
COc1ccc(S(=O)(=O)n2ccc(C(C)Oc3ccc(-c4ccccc4)c(F)c3)n2)cc1 (stereo not drawn)	25.9µM	?	–	18.4µM	?	?
Cc1cnc(C(=O)OC(C(=O)c2c[nH]c3ccccc23)c2ccccc2)cn1 (stereo not drawn)	–	–	–	–	–	–
CCCCCNC(=O)c1c[nH]c2ccc(S(=O)(=O)N3CCC4(CC3)OCCO4)cc2c1=O	?	–	–	?	–	–
c1cc(SC2CCCCC2)cc(-c2nc3cnccn3c2NC2CCCCC2)c1	?	-65.6	3.26µM	?	5.8µM	?
CCCCCCCCN1C(=O)[C@H](CC(=O)NCCCOCCCC)C[C@@]2(C(=O)OCC)CCCC=C12	13µM	–	·	16µM	·	·
CC1(Cc2ccc(OC(F)(F)F)cc2)C(=O)Nc2ccc(S(=O)(=O)NC3CCCCC3)cc21 (stereo not drawn)	?	-72	·	?	·	·
CCCCOCCCNC(=O)C[C@@H]1C[C@@]2(C(=O)OC)CCCCC=C2N(Cc2ccc(Cl)cc2Cl)C1=O	?	-59	·	?	·	·
COc1ccccc1S(=O)(=O)N[C@@H]1CC[C@@H](CCn2cc(C3CC3)nn2)O[C@@H]1CO	–	–	·	–	·	·
COCc1cc(C)n(CC(=O)N2CCCC2)c(=O)c1C#N	–	–	–	–	–	–
Cc1cc(C)n(-c2nc3ccccc3nc2Nc2ccc3c(c2)OCO3)n1	–	–	–	–	16µM	–
Fc1ccccc1Cc1noc(CN2CCC(OCc3cccnc3)CC2)n1	?	–	–	23.1µM	–	–
SMILES	TDP1 cell CPT	IL-1B inflam inh	SW480 rerep	DT40 TDP1 no CPT	MCF10A rerep	Chronic BCR inh
COc1cccc(CCN2CCC(CNS(=O)(=O)c3cc(-c4cc(C)no4)ccc3C)CC2)c1	?	-62	?	?	–	–
COc1ccc(Cl)cc1-c1cc(C(=O)NCc2cccs2)[nH]n1	12µM	–	·	?	·	·
Cc1ccc(S(=O)(=O)N(C)C)cc1NC(=O)COC(=O)c1ccc2ccccc2n1	–	–	–	–	–	?
Cc1ccc(-c2nn(-c3ccccc3)cc2C(=O)Nc2cccc(S(=O)(=O)NC3=NCCC3)c2)cc1	–	–	·	0.21µM	·	·
O=C(Nc1cccc(OC(F)(F)F)c1)c1ccc(-c2cccnc2)c2ccoc12	?	–	·	?	·	·
CCCOC(=O)CSC1=C(C#N)C(c2ccc3c(c2)OCO3)CC(=O)N1 (stereo not drawn)	18.4µM	–	–	23.1µM	?	?
COc1cc(CN(C(=O)COc2ccc(Br)cc2)c2ccccn2)cc(OC)c1OC	16.4µM	·	·	16.4µM	·	·
COc1ccc(C[C@H]2CN3C(=NC[C@@H]3Cc3ccccc3)N2CCNC(=O)c2ccc(C)c(Br)c2)cc1	23µM	-52	–	21µM	–	?
O=C(OC1CCOC1=O)C1CCN(S(=O)(=O)c2c(Cl)cccc2Cl)CC1 (stereo not drawn)	–	?	?	–	?	–
O=C(N/N=C/C(Cl)=C/c1ccc([N+](=O)[O-])cc1)C(=O)Nc1ccccc1C(=O)O	5.2µM	–	–	8.2µM	–	?
Nc1ccc(NC(=O)c2ccc(C(=O)Nc3ccc(N)cc3)cc2)cc1	–	–	–	–	–	–
COc1ccccc1C1CC(=O)NC(C)=C1C(=O)OCC1CCCO1 (stereo not drawn)	–	–	–	–	–	–
Cc1ccnc2ccc(-c3nc4ccccc4o3)cc12	20.6µM	–	–	10µM	?	?
COCCn1c(C)cc(C2=NNC(=NC(C)(C)C)SC2)c1C	–	–	?	18.4µM	?	–
CC(C)Oc1ccc(S(=O)(=O)N2CCOCC2)cc1NC(=O)C1=NN(c2ccccc2)C(=O)CC1	?	–	–	?	?	–
CN(CC(=O)NCC(=O)Nc1ccc(F)cc1)CC(=O)Nc1ccc(Cl)c(C(F)(F)F)c1	–	-71.8	–	–	–	·
COc1cc(-c2nn3c(C4CCCCC4)nnc3s2)cc(OC)c1OC	?	-50.8	–[9.22 µM]	20.6µM	?	?
CC1(C)Cc2ccccc2C(/C(=N/O)C(N)=O)=N1	–	–	?	–	–	–
CC(=O)Nc1c2c3c(cccc3n(C)c1=O)C(=O)c1ccccc1-2	–	–	–	–	–	–
CCOC(=O)c1ccc(N2C(=O)c3n[nH]c(C)c3C2c2ccc(OC)cc2)cc1 (stereo not drawn)	–	–	–	?	?	?
CCn1c(SCc2ccc(C#N)cc2)nnc1-c1cccc(Cl)c1	–	-73.0	–	–	–	–
O=C(c1cccc([N+](=O)[O-])c1)N1CCCN(C(=O)c2cccc([N+](=O)[O-])c2)CC1	–	–	–	–	–	–
COc1cc(OC)cc(-c2c(C#Cc3ccsc3)c3cc(-c4cc(OC)c(OC)c(OC)c4)ccc3n2C)c1	–	–	–	–	–	–
COc1cccc(Cn2c(=O)c(-c3cccc(C#N)c3)nc3cnc(N4CCOCC4)nc32)c1	–	·	·	–	·	·
COc1ccc(CC2(CO)COc3ccccc3C2=O)cc1 (stereo not drawn)	?	–	16.4µM	16.4µM	?	·
